# A selection: hits, their analogues and other compounds. The true share with any hit is near 7.5%.
# Luc counter = Counterscreen for Luciferase (Kinase-Glo TM) Inhibition; Luciferin 4-monooxygenase (Photuris pensylvanica), Q27757; Kinase-Glo luciferase, ATP luminescence, 8 min; Potency, µM (top dose mostly 38.3 µM), for inactives: at the top dose activity change, negative = inhibition, actives largely listed as inhibitors; actives 0.28% (n = 200,000); AID 1379, 2008; further: on the % scale 0 is the no-effect control and ±100 the full control effect; nearly all actives have a fitted effect of over 60% in size
#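 Light output from Kinase-Glo luciferase with luciferin and 10 uM ATP in 50 mM imidazole pH 7.2, KCl, MgCl2, Tween 20, BSA; compound pin-delivered, 8-min ambient incubation, then luminescence read.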
# Rab9 promoter act = qHTS Assay for Rab9 Promoter Activators; Huh7 Rab9 promoter-luciferase reporter, luminescence, 24 h; AID 485297, 2010; Potency, µM (doses to about 9.22 µM), inactives show at the highest dose activation, negative = inhibition, usual class: activators; actives 2.8% (n = 320,000); further: % of control where 0% means no effect; nearly all actives have a fitted effect of over 60% in size
#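 Steps: seed 1500 Huh7 Rab9-luc cells per well, rest 2 h at 37 °C; add compound in DMSO; incubate 24 h; add luciferase reagent, 10 min ambient; read luminescence.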
# SMN2 splice up = qHTS Assay for Enhancers of SMN2 Splice Variant Expression | Potency, µM (doses to about 46.1 µM), without a hit: at the top dose activity change, positive = activation, actives largely listed as activators | HEK293 SMN2-luciferase splicing reporter, luminescence, 30-36 h | actives 2.8% (n = 210,000); further: % of control where 0% means no effect; nearly all actives have a fitted effect of over 55% in size
#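 qHTS luciferase splicing reporter: luminescence rises when SMN2 exon 7 is included in transfected HEK293 cells. Compound exposure lasted 30-36 h at 37C, with 4.5 mM final sodium butyrate as control, followed by a ONE-Glo read.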
# ELG1 genotoxic = qHTS screen for small molecules that induce genotoxicity in human embryonic kidney (HEK293T) cells expressing luciferase-tagged ELG1; HEK293T ELG1-luciferase reporter, luminescence, 16 h; Potency, µM (doses to about 46 µM), without a hit: top-dose activity change, positive = activation, usual class: activators; actives 1.3% (n = 330,000); further: % of control where 0% means no effect; nearly all actives have a fitted effect of over 60% in size
#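 HEK293T cells expressing luciferase-tagged ELG1 were treated with compound or DMSO for 16 hr at 37°C. Luciferase activity was then read after 30 min with ONE-Glo at room temperature; rising signal flags genetic stress.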
# FLuc modulator = qHTS profiling assay for firefly luciferase inhibitor/activator using purifed enzyme and Km concentrations of substrates (counterscreen for miR-21 project); AID 588342, 2011; Luciferin 4-monooxygenase (Photinus pyralis), P08659; purified FLuc, Km substrates, luminescence inhibition; actives 6.9% (n = 360,000); Potency, µM (series often up to 57.5 µM), without a hit: top-dose activity change, negative = inhibition, most hits filed as inhibitors;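 further: plate controls were vehicle for no effect and reference inhibitor for full effect; nearly all actives have a fitted effect of over 55% in size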
# Target sequence (P08659 whole entry, looked up): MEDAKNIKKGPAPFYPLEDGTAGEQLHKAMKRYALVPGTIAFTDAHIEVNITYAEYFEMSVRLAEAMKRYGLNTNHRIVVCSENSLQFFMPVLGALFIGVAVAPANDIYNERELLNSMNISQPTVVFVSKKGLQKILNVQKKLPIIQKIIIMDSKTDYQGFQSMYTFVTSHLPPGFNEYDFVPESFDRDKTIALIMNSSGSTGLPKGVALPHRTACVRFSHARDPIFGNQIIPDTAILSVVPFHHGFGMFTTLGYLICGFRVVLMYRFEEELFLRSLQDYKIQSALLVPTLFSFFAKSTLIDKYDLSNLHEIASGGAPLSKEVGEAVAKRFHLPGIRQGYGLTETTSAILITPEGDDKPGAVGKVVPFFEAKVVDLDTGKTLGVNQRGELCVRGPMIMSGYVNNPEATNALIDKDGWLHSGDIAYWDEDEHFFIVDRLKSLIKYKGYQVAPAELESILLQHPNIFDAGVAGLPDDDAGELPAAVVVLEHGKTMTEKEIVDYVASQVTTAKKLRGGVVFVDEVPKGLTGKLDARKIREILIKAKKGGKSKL
#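 Purified P. pyralis luciferase, 10 nM final, with Km-level 10 uM D-luciferin and 10 uM ATP in 50 mM Tris acetate pH 7.5, 10 mM Mg acetate, 0.01% Tween-20, 0.05% BSA; 6-point qHTS titration about 60 µM downward; luminescence read.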
# NPC1 promoter act = qHTS Assay for NPC1 Promoter Activators; Potency, µM (titrated, usually from 9.22 µM), for inactives: at the highest dose activation, most hits filed as activators; AID 485313, 2010; actives 2.4% (n = 320,000); Huh7 NPC1 promoter luciferase reporter, 24 h; further: % of control where 0% means no effect; nearly all actives have a fitted effect of over 60% in size
#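 Luciferase expression driven by the NPC1 promoter was measured in stably transfected Huh7 cells after a 24 h compound incubation, using a luciferase reagent and a luminescence read.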
# Numbers without * were called inactive; ? = inconclusive; / = no result given; [ ] = remark or other dose. The call rests on the fitted dose curve; in most records, active means well fitted curve in the direction sought with a large enough effect; inconclusive means small, poorly fitted or top-dose-only effect, or another doubt; inactive means no such curve, though single readings can be large; an effect the other way counts as inactive or inconclusive. Potency means the concentration at half of the fitted maximal effect.
SMILES,Luc counter,Rab9 promoter act,SMN2 splice up,ELG1 genotoxic,FLuc modulator,NPC1 promoter act
C=CC[n+]1ccn(-c2nc3ccccc3nc2[N-]S(=O)(=O)c2cccs2)c1,/,-14.1%,/,2.6%,-0.7%,-1.6%
COc1ccc2c(c1)NC(c1ccc(Cl)cc1)=NC(c1cccs1)=N2,/,/,6.0%,/,?,/
COc1cc(/C=C2\SC(=S)N(C(C(=O)O)c3ccccc3)C2=O)ccc1O (stereo not given),/,1.5%,/,0.4%,19µM*,1.2%
CCOc1ccccc1-c1ccc(C(=O)O)o1,4.8%[39.9 µM],/,/,/,/,/
COc1ccc(CNS(=O)(=O)c2cnc(N)nc2)cc1,/,/,/,/,-2.3%,/
FC(F)(F)c1cccc(N2CCc3cn[nH]c32)c1,-2.6%,-1.0%,-13.8%,13.8%,23.9µM*,10.0%
CC(C)(C)OC(=O)C[C@H]1C/C=C\C[C@H](CC(=O)NCCO)C(=O)N[C@@H](c2ccccc2)COC1=O,/,/,/,-0.6%,/,/
CSc1nsc(/C=C/Nc2ccc(C)cc2)c1C#N,-2.9%,/,?,/,1.35µM*,/
COc1cc(Nc2ncc3c(n2)CCN(Cc2cc(Br)cs2)C3)cc(OC)c1,/,/,/,/,1.7%,/
COc1ccc(Cc2nc(C(=O)Nc3ccc(F)cc3)cs2)cc1,-1.5%,12.0%,-32.0%,6.4%,?,1.9%
COc1ccc(NC(=O)CN(C)C(=O)CNC(=O)c2sc3ccccc3c2Cl)cc1,/,?,/,?,3.01µM*,?
CCc1ccc(C2=CSC3=NCCN23)cc1,/,-2.5%,/,-1.9%,-2.8%,-3.3%
O=C(/C=C/c1cn(-c2ccccc2)nc1-c1cccs1)NCCN1CCOCC1,/,-1.1%,/,-8.9%,19µM*,0.0%
COc1cccc(C(=O)Nc2ccc3c(c2)C(=O)N(CCC(=O)O)C3=O)c1,-4.7%,-11.2%,8.8%,1.5%,16.9µM*,-9.6%
Cc1cccc(CNC(=O)c2ccc3c(c2)N(C)C(=O)C2CCCCN32)c1 (stereo not given),/,/,/,/,-8.1%,/
O=Cc1cn(-c2ccccc2)nc1-c1ccncc1,1.5%,-0.5%,?,1.0%,-18.8%,1.5%
N#Cc1ccc(-c2csc(NC3=NCCCCC3)n2)cc1,-0.4%,23.5%,?,14.3%,?,12.6%
COc1ccc(NC(=O)c2ocnc2C)cc1OC,-15.9%,5.4%,13.8%,-0.4%,-14.9%,1.4%
CCOC(=O)CSc1n[nH]c(NC(=O)NC(C)C)n1,/,2.2%,/,0.7%,1.0%,-2.6%
COc1ccccc1Nc1ncc2c(n1)CCN(CC(C)C)C2,/,/,/,/,21.3µM*,/
CCCN(C(=O)C1CCN(S(=O)(=O)c2ccc(OC)c(OC)c2)CC1)C1CCS(=O)(=O)C1 (stereo not given),/,-12.3%,/,0.9%,0.4%,-2.3%
CSc1ccc(/C=C/c2ccc3cccc(O)c3n2)cc1,-21.4%,1.26µM*,12.6µM*,?,2.39µM*,3.16µM*
Cc1ccccc1Nc1c(-c2ccncc2)nc2ccc(Br)cn12,0.6%,1.9%,12.6µM*,-5.4%,2.6%,-0.3%
N#Cc1cc2cc3c(cc2nc1SCC(=O)N1CCOCC1)OCO3,/,1.58µM*,/,3.66µM*,/,1.26µM*
Cc1coc2cc3oc(=O)c(CC(=O)NCc4ccc(F)cc4)c(C)c3cc12,/,/,1.3%,/,-1.2%,/
SMILES,Luc counter,Rab9 promoter act,SMN2 splice up,ELG1 genotoxic,FLuc modulator,NPC1 promoter act
O=C(COC(=O)c1cccc(NC(=O)c2ccco2)c1)c1ccc(Br)cc1,-2.7%,?,12.8%,9.7%,1.69µM*,?
CC(=O)Nc1ccccc1C(=O)C(=O)Nc1ccc(C)c(C)c1,1.6%,0.891µM*,17.8µM*,?,?,2µM*
O=C(Nc1ccc([N+](=O)[O-])cc1)Nc1cnccn1,/,-2.3%,/,-18.3%,-2.3%,2.0%
CCCSCCCNC(=O)c1ccc(NC(=O)C2=CSCCO2)cc1,/,0.1%,/,6.4%,-3.1%,1.8%
CC(=O)Nc1ccc(NC(=O)COC(=O)c2c3c(nc4ccccc24)CCN(Cc2ccccc2)C3)cc1,/,6.5%,/,-2.8%,8.49µM*,6.5%
Cc1cc(N)n2ncc(-c3ccccc3)c2n1,3.8%,1.58µM*,15.8µM*,10.3µM*,9.53µM*,2.82µM*
Cc1ccc(C)c(NC(=S)c2nc3ccccc3s2)c1,-3.7%,?,?,4.2%,?,?
CCCn1nnc(NC(=O)c2cc3ccccc3o2)n1,-7.5%,?,10µM*,5.8µM*,19µM*,2.51µM*
Cc1ccc(/C=N/N2CCN(c3ccccc3)CC2)cc1,-1.7%,3.55µM*,?,?,-19.2%,?
COc1cc(/C=C2\NC(=S)N(C)C2=O)ccc1OCc1cccc(F)c1,/,-5.2%,/,8.2%,-1.2%,-1.6%
O=C(NCC1CCCO1)c1cc2ccccc2cc1O (stereo not given),/,?,/,15.4%,23.9µM*,?
Cc1cc(OCC(=O)OCC(=O)NCC2CCCO2)ccc1Cl (stereo not given),/,-4.4%,/,2.6%,/,0.4%
CC(C)Cc1nnc(NC(=O)CCS(=O)(=O)c2ccc(Cl)cc2)s1,/,2.7%,/,-0.8%,3.2%,-0.1%
O=C(CNC(=O)c1ccccc1Cl)OCC(=O)N1CCc2ccccc21,-3.2%,8.7%,5.8%,?,13.5µM*,2.7%
CCn1c(=O)c(C(=O)Nc2ccc(C(C)=O)cc2)nc2ccccc21,/,/,27.7%,/,15.1µM*,/
O=C(Nc1ccc(Cl)cc1)c1ccc(Br)cc1F,-4.8%,1µM*,14.1µM*,3.26µM*,3.01µM*,1.41µM*
CC(=O)Nc1ccc(S(=O)(=O)Nc2cccc(-c3ccc(N4CCCCCC4)nn3)c2)cc1,/,/,/,/,4.78µM*,/
O=C(Nc1ccc(N2CCCC(O)C2)cc1)c1snc2c(=O)[nH]cnc12 (stereo not given),-6.3%,18.3%,?,?,2.13µM*,17.4%
O=c1cc(-c2ccccc2F)oc2ccccc12,-6.3%,2.24µM*,12.6µM*,?,10.7µM*,?
Cc1ccccc1OCC(=O)Nc1ccc2[nH]c(=O)sc2c1,/,/,1.1%,/,-17.8%,/
COc1ccc(C(=O)COC(=O)c2ccccc2NS(=O)(=O)c2ccc(O)c([N+](=O)[O-])c2)cc1,/,-0.2%,/,-0.4%,10.7µM*,-2.6%
CCOc1ccc(NC(=O)n2ncc3c(C)cccc32)cc1,/,1.41µM*,/,?,1.35µM*,0.447µM*
